In all, about 48,000 compounds went through this assay and about 13,000 (27%) showed an effect of 50% or more. This is one part of the list.
The molecules below were run on Wolbachia pipientis (assay: Anti-Wolbachia Cell-Based Screen). Settings: 5 µM.
Assay type: functional
Parameters: scale not given: in the data most compounds retested in dose-response had high values

Row | Compound | Percent Effect [%]
1 | CC(=O)c1c(C)nn(CC(=O)Nc2ccc(Br)cc2)c1C | -0.7117
2 | CNC(=O)c1cnn2c(C3CCCN3C)ccnc12 (centres undefined) | 176.6
3 | CN(Cc1nnc(C2CC2)n1C)C1CCN(Cc2nccn2C)C1 (centres undefined) | 117.3
4 | O=C(Cn1ccc(=O)[nH]c1=O)Nc1ccccc1F | -14.53
5 | Cc1ncc(CN2CCOCC2)c2cc(C(=O)c3ccc(Br)cc3)oc12.Cl | 126.2
6 | CO[C@@H]1CN(c2ccccc2)S(=O)(=O)[C@@]12CCN(C(C)=O)C2 | 94.97
7 | COc1cccc(CNC(=O)c2nc3c(o2)CN(C(=O)N(C)C)C3)c1 | -21.04
8 | CC(C)CN1CC[C@@H]2[C@H](CC1)N(C(=O)c1ccccc1)CCS2(=O)=O.O=C(O)C(F)(F)F | -7.451
9 | Cn1nnc2c1C(COCC1CC1)CN(C(=O)[C@H]1CCCO1)C2 (some centres undefined) | 10.79
10 | O=C(NCC1CCCO1)c1csc(Cc2ccccc2)n1 (centres undefined) | -0.1841
11 | Cc1nc(CN2CCC(CNC(=O)C3(C)CCCC3)CC2)oc1C | -9.195
12 | O=C(O)c1cc2c(nc1-c1ccncc1)CCN(Cc1ccoc1)CC2 | -1.034
13 | COc1cc(C(=O)N2Cc3cnc(C(C)(C)C)nc3C2)ccn1 | -33.89
14 | O=C(c1cnc(C2CC2)s1)N1CCCC1Cn1cccn1 (centres undefined) | 124.9
15 | CCc1cc(NCc2cc3n(n2)CCCN(S(C)(=O)=O)C3)nc(C)n1 | 3.028
16 | CCc1cc(CNC(=O)NCC(c2ccco2)N2CCCC2)[nH]n1 (centres undefined) | -1.193
17 | N#CC1(C(=O)N2CCC(Nc3cccnn3)CC2)CCCCC1 | -1.01
18 | Cc1n[nH]c(C2CN(C(=O)CCc3ccsc3)CCO2)n1 (centres undefined) | -9.569
19 | Cc1sc(-n2cnnn2)c(C(=O)NC(C)C)c1C | 78.35
20 | CCC1=N[C@@]2(CC[C@@H]3CN(C(=O)NCc4ccccc4)C[C@@H]32)C(=O)N1 | -15.34
21 | O=C1COc2cccc(OCc3ccccn3)c2N1 | -1.975
22 | CC(C)C1CN(C(=O)c2ccsc2)CCS1 (centres undefined) | 1.544
23 | O=C(C1CCCC1)N1C[C@@H]2CCN(c3cnccn3)C[C@@H]2C1.O=C(O)C(F)(F)F | 80.73
24 | Cc1ccc(CNC(CN2CCN(C)CC2)c2ccccc2)cc1 (centres undefined) | 3.62
25 | Cn1cnnc1S(=O)(=O)C1CCN(C(=O)c2cccs2)CC1 | -12.26
26 | Cc1cc(SC(C)(C)C)ccc1NCC(=O)NC(N)=O | 1.645

Row | Compound | Percent Effect [%]
27 | CN1CCOC(CNCc2ccc(OCc3ccccn3)cc2)C1 (centres undefined) | 111
28 | Cc1sc(C(=O)NC(C)C)cc1S(=O)(=O)N(C)C | 135.1
29 | CCc1nc(CN2CCCN(C(=O)C(C)n3cncn3)CC2)cs1 (centres undefined) | -3.687
30 | COCc1noc(CCNc2ncnc3c2CCNCC3)n1 | 1.85
31 | CC(=O)N1CCC(c2nccnc2Nc2cnccn2)CC1 | 118.2
32 | Cc1ncsc1CN1CCn2c(COCC3CC3)cnc2C1C.O=C(O)C(F)(F)F (centres undefined) | 6.232
33 | O=S1(=O)NC2(CCCN(Cc3ccc(F)cc3)C2)COc2ccccc21 (centres undefined) | 98.49
34 | COc1ccccc1OCCCc1cccc(C#N)n1 | -3.599
35 | CCC(CC)NC(=O)c1ccc2nnc(C3CCN(C(C)=O)C3)n2c1 (centres undefined) | -17.88
36 | Cc1cncc(C(=O)N2C[C@@H](C(=O)O)[C@H](C(C)C)C2)c1 | 102.6
37 | Cc1ccc2c(n1)N(CCN(C)C)CCN(C(=O)c1cscn1)C2.O=C(O)C(F)(F)F.O=C(O)C(F)(F)F | 28.27
38 | O=C(O)C(F)(F)F.O=C(c1cccnc1)N1CCC2(CCN(C(=O)c3ccco3)CC2)C1 | 98.34
39 | Cc1ccc(-n2cc(CN3CCOCC(CN(C)C)C3)cn2)cc1C (centres undefined) | -29.82
40 | COCc1nccc(C2CCCN(Cc3ccccc3C#N)C2)n1 (centres undefined) | -3.966
41 | CCc1ncncc1C(=O)N1CCN(Cc2ccco2)CC1 | 2.127
42 | OCC1CCCCN1CCn1ccnc1-c1nc2ccccc2[nH]1 (centres undefined) | 1.292
43 | CCOC(=O)c1n[nH]cc1CN1CCCC(N(C)Cc2ccccc2)C1 (centres undefined) | -2.39
44 | Cc1nnc(CN(C)CC2(O)CCCN(CCC3CCCCC3)C2=O)o1 (centres undefined) | -32.48
45 | O=C(Nc1cc(-c2ccccc2)on1)N1CCN(CCO)CC1 | -8.087
46 | Cc1noc(C)c1CNS(=O)(=O)N(C)Cc1ccc(Cl)cc1 | -11.55
47 | CN1CCCC2(CCN(S(=O)(=O)c3c(Cl)nc4sccn34)C2)C1=O (centres undefined) | -6.903
48 | Cc1ccc(NC2CCN(C(=O)CCCn3ccnc3C)CC2)nn1 | 100.9
49 | Cn1ccc(CNC(=O)N2CCCC3(C2)OCCO3)c1 | -4.368
50 | CN1CCC(C(=O)N2CCN(Cc3cccc(Cl)c3)CC2)CC1=O (centres undefined) | 1.504
51 | Cn1nccc1C(=O)N1CCOC(Cc2cccc(C(F)(F)F)c2)C1 (centres undefined) | -3.764
52 | CCN(Cc1ccoc1)C(=O)c1ccc(C)c(S(N)(=O)=O)c1 | 0.3555

Row | Compound | Percent Effect [%]
53 | Cc1cn2c(n1)C(CNCc1cnn3ccccc13)CCC2 (centres undefined) | 10.2
54 | CCN(Cc1ccc(C)o1)C(=O)C(C)n1ccnc1C(C)C (centres undefined) | 103.3
55 | Cn1nc(C2CCCN(Cc3ccc(F)cc3F)C2)c2nccnc21 (centres undefined) | 118.1
56 | COCCN1CCCC2(CCN(c3ncc(Cl)cc3Cl)C2)C1=O (centres undefined) | 5.155
57 | Nc1c(N2CCCC2)ncnc1N1CCOCC1 | 108.5
58 | COc1ccc(CC(=O)N2CC[C@@H](OC)[C@@H]2Cc2cccnc2)cc1.O=C(O)C(F)(F)F | 135
59 | CCC(CO)N(Cc1ccccn1)Cc1ccc(-c2ccn[nH]2)s1 (centres undefined) | 0.2436
60 | CCN(CC)c1ccc2ccc(C(=O)O)cn12 | -4.44
61 | CCSCCC(=O)Nc1ncn(Cc2ccccc2)n1 | -26.44
62 | COCC(=O)N1CCN(S(=O)(=O)c2cccs2)[C@H]2CS(=O)(=O)C[C@H]21 | 101.1
63 | CC(=O)N1CCCC(Cc2cnc(-c3c(C)nn(C)c3C)cn2)C1 (centres undefined) | 146.7
64 | CC(C)c1nc(CN(C)C2CCN(CCc3ccncc3)C2)no1 (centres undefined) | 78.23
65 | COc1ccc(CN(C)C(=O)CCc2c(C)nc(C)[nH]c2=O)cc1OC | 10.21
66 | CC(C)Cc1nc(CCn2ccc(=O)[nH]c2=O)n(-c2ccccn2)n1 | 0.8317
67 | Cc1nnc(CCNC(=O)[C@H]2CNC[C@@H](C(=O)N3CCCC3)C2)s1 | 111.1
68 | Cc1nn(C)c(C)c1CN(Cc1cccn1-c1ccccn1)C(C)C | -9.247
69 | Cc1ccccc1C(=O)N1CCCn2cnc(CN3CCCC3=O)c2C1 | 104.2
70 | CC(NCc1cccc2c1OCCO2)c1cc2c(cc1Br)OCCO2 (centres undefined) | -2.569
71 | CC(C)(C)c1cn2nc(N3CCCC(Cn4cncn4)C3)sc2n1 (centres undefined) | 16.07
72 | O=C(Nc1cn[nH]c1)N(CCO)C1CCc2ccccc21 (centres undefined) | 3.342
73 | CC/C=C(/C)C(=O)NCc1ccnc(OC)c1 | -6.401
74 | CC(CS(C)(=O)=O)NCc1cc(Cl)ccc1F (centres undefined) | 6.588
75 | COc1ncccc1C(=O)Nc1nc2c(s1)CN(S(=O)(=O)C1CC1)CC2 | -5.987
76 | CCCNC(=O)c1ccc2c(c1)C(=O)N(CC(C)C)C2=O | 12.13
77 | Cc1ccccc1CN(Cc1ccc(S(C)(=O)=O)cc1)CC(C)C | 34.24
78 | CC(C)NC(=O)N[C@H]1C[C@@H](c2nc(-c3ccncc3)no2)N(C)C1 | -7.5

Row | Compound | Percent Effect [%]
79 | O=C(NCc1ccccc1CN1CCC(O)CC1)Nc1cccnc1 | -0.5671
80 | CCn1cc(NC(=O)NCc2ccc(CO)c(F)c2)cn1 | 112.4
81 | O=C(O)C(F)(F)F.O=C1[C@@H]2CCN(Cc3ccoc3)C[C@@H]2OCCN1Cc1cccc(F)c1 | 7.665
82 | Cc1ccc(C(=O)N2CCN(C(=O)Nc3ccccn3)CC2)o1 | 12.27
83 | Oc1ccc(-c2c(-c3ccccc3)ncn2C2CCNC2)cc1 (centres undefined) | 5.17
84 | CC(NC(=O)Nc1cnn(CC(N)=O)c1)c1ccc(Cl)s1 (centres undefined) | 9.25
85 | CC(C)n1nc(CNc2ncccn2)c2c1CN(C1CCOCC1)CC2.O=C(O)C(F)(F)F | 3.818
86 | Cc1ncc(CN(C)C(=O)Nc2cccc(CN3CCOC3=O)c2)s1 | 6.587
87 | Cc1cnn(CC2CCCCN2CC(=O)Nc2c(C)n[nH]c2C)c1 (centres undefined) | 8.734
88 | O=C(CNCC1(O)CCCN(Cc2cccc(F)c2F)C1=O)NC1CC1 (centres undefined) | -1.283
89 | CCC(=O)N1CCN(C(=O)NC2CCc3ccccc3C2)CC1 (centres undefined) | -5.895
90 | COCCN1C[C@H]2CN(C(=O)NC(C)C)CCN2C1=O | -4.801
91 | N#Cc1cnn(CCN2CCOC(CNc3cccnn3)C2)c1 (centres undefined) | -39.45
92 | Cn1c(CO)nnc1SCc1c(F)cccc1Br | 6.099
93 | Cc1occc1C(=O)N1CCn2cnc(COCC3CC3)c2C1 | -3.111
94 | Cc1cc(C(=O)N2CC[C@H]3[C@H]2CCN3S(C)(=O)=O)c(C)o1 | 109.3
95 | Cc1nn(C)c(C)c1C1CCCN1CC(=O)NCc1ccccn1 (centres undefined) | 103.7
96 | COc1ccnc(N2CCN(C(=O)c3cc(C4CC4)[nH]n3)CC2)n1 | -20.97
97 | O=C(CCn1cnnn1)N1CCCC(CO)(CCc2ccccc2)C1 (centres undefined) | -14.03
98 | CC(=O)N[C@H]1CCN2C(=O)[C@@H](Cc3c[nH]c4ccccc34)NC(=O)[C@H]12 | -9.075
99 | Cc1nc(O)cc([C@@H]2CN(C(=O)C3CC3)C[C@H]2c2ccccc2F)n1 | 114.1
100 | CC(c1ccco1)N(C)Cc1cccc(C(=O)Nc2nccn2C)c1 (centres undefined) | 19.16
101 | CC(C)C(C)N(C)Cc1nnc(-c2ccc(Br)s2)o1 (centres undefined) | 27.84
102 | COCCN(Cc1ccoc1)C(=O)CSc1ccc(F)cc1 | 117.6
103 | COc1ccc(C(O)C(=O)N2CCC(c3nccn3C(C)C)CC2)cc1 (centres undefined) | -20.71
104 | CC(=O)c1cn(CCC(=O)N[C@H](C(=O)O)C(C)C)c2ccccc12 | 14.47

Reference: ChEMBL document CHEMBL3988442, “University of Dundee, Small-Polar-MMV Screening Library” (2021)
